# Screening data deposited in PubChem BioAssay by several laboratories.
# An excerpt weighted towards active compounds, which were near 3% of everything screened.
# NALP3 yeast inh: NALP3 inflammasome inhibitors in reconstituted yeast, primary screen, luminescence, uHTS; Yeast reconstituted NLRP3/ASC/caspase-1, beta-gal luminescence, 24 h; inhibition, % at 10 µM; hit rate 0.39% among 330,000;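 active = inhibition of 50% or more; inactive = inhibition below 50%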;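 note: plate controls were induced DMSO wells for no effect and uninduced yeast grown without galactose for full effect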
# NALP1 inh: NALP1 inflammasome inhibitors in reconstituted yeast, colorimetric, S. cerevisiae, triplicate retest. hit rate 0.61% among 280,000. inhibition, % at 10 µM. S. cerevisiae NALP1/ASC/caspase-1 growth, X-gal OD620, 72 h. AID 2071, 2009; in the data active = inhibition mostly above about 24%, no sharp cut-off; inactive = mostly below about 32%
# SUMO Mot1 rescue: yeast Mot1-301 growth rescue at high temperature, primary screen, SUMOylation pathway inhibitor project, S. cerevisiae, ATP luminescence, 38.5C | S. cerevisiae Mot1-301 growth rescue; percent above DMSO median, 100 means doubled | growth rescue, % at 18.8 µM | hit rate 1% among 320,000 | AID 2716, 2010;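 active = every valid replicate shows activation above 250% relative to neutral control wells; inactive = the rest, any valid replicate at or below 250%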;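 note: OY570 slx delta 5 strain wells were the positive control but not used for scaling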
# CHT inh: inhibitors of human choline transporter CHT. CHT-expressing cells, membrane potential dye, choline response; stronger effect = lower value. AID 488975, 2010. hit rate 0.86% among 310,000. B-score at 10 µM. High affinity choline transporter 1 (Homo sapiens), Q9GZV3;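 active = B-score over 3 SD under the library average, and starting fluorescence ratio not unusually high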;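 note: choline stimulus applied at its EC90 after an EC20 pre-addition; B-score computed on integrated fluorescence ratio after choline addition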
# Target sequence (Q9GZV3 whole entry, looked up): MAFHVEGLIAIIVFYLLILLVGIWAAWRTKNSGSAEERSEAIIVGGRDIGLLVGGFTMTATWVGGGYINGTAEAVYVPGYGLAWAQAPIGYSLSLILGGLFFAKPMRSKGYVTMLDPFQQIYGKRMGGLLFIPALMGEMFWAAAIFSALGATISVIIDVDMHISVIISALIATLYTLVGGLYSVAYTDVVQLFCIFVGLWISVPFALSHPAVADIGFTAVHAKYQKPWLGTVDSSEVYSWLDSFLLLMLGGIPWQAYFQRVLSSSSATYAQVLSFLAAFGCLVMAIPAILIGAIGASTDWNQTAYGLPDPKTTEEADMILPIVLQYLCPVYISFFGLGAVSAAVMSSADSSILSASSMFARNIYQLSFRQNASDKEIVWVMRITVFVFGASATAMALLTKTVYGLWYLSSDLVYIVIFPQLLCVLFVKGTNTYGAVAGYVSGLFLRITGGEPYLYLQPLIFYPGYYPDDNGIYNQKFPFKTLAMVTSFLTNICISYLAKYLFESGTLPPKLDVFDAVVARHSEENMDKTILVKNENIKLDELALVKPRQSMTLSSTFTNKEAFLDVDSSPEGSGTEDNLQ
# CHT PAM: CHT positive allosteric modulators, primary screen, cell-based, membrane potential dye, choline EC20 | CHT-expressing cells; stronger effect = higher value; LV-AA mutant CHT in HEK293 cells | B-score at 10 µM | hit rate 0.49% among 310,000;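 active = initial fluorescence not abnormally high and integrated response B-score, plate-corrected, over 3 SD above library mean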
# A1 inh: caspase 3/7 activation in MEF A1-2A-BIM cells, primary screen, A1 inhibitor project, cell-based, luminescence, HTS; Caspase-Glo 3/7 luminescence, 3 h; percent of clofoctol response, vehicle zero; caspase activation, % (concentration not given with the values); hit rate 0.066% among 330,000; AID 2462, 2010;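 active = over half of replicate activation scores above 10%, or exactly half above 10 with the replicate mean above 10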
# Yeast Mot1 SUMO: growth restoration of Mot1-301 yeast on galactose, dose response, SUMO pathway inhibitor project, whole organism, S. cerevisiae, ATP luminescence, cherry-picked samples; AID 493004, 2010; S. cerevisiae Mot1-301 galactose growth, 24 h; -100 = growth of slx-deleted rescue strain; growth activity, percent, % at 42 µM; 2,300 tested, under 10 active; shares compounds with SUMO Mot1 rescue;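 active = Signal drops as the depositor expects, and the fitted half-maximal dose is no more than ten times the top valid tested dose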;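 note: more negative values mean stronger growth rescue toward the control strain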
# An asterisk follows results filed as active; i = inactive; · = no result given; + = active, no number; [ ] = another dose, or the depositor's remark.
SMILES,NALP3 yeast inh,NALP1 inh,SUMO Mot1 rescue,CHT inh,CHT PAM,A1 inh,Yeast Mot1 SUMO
O=c1c2ccccc2nc(SCc2ccc([N+](=O)[O-])cc2)n1CCCO,11,25,464*,i,i,0,0
COc1ccc(N2C(=O)CC(NCc3cccs3)C2=O)cc1 (centres undefined),2,-31,359*,i,i,0,1
CN(C(=S)NC1=CCS(=O)(=O)C1)C1CCCCC1,1,32,581*,i,i,0,-1
c1ccc2nc3c(nc2c1)OCC1CCCCN31 (centres undefined),1,12,360*,i,i,-3,0
COc1ccc(C(=O)c2c(C)c3cc(C)ccc3n2CC(O)CN2CCOCC2)cc1 (centres undefined),20,23,924*,i,i,0,-1[21 µM]
Cc1cccc(N2C(=O)/C(=C/c3cccnc3)SC2=S)c1,2,-15,939*,i,i,0,0
CSc1nnc2c3cc(C)ccc3n(Cc3ccccc3)c2n1,5,-2,910*,i,i,1,0
COc1ccc(C(=O)C[n+]2ccccc2C)cc1,10,16,-8,i,i,0,·
C=CCNc1nc(C)c(C(C)=O)cc1C#N,3,-20,-7,i,i,0,·
O=C(NC(=S)N1CCN(c2ccccc2)CC1)c1ccco1,29,·,2,·,·,1,·
CC(C)C(CC(=O)NCc1ccco1)c1ccco1 (centres undefined),0,29,646*,i,i,0,0
CCCC/C=C/[C@H](c1ccccc1)[C@H](CO)Cc1cccnc1,-15,·,5,i,i,1,·
O=C(NCCc1ccccc1)C1CCCN1S(=O)(=O)c1ccc(Cl)cc1 (centres undefined),10,11,7,i,i,0,·
COc1cccc(CN2CCN(C(=O)c3cccc4ccccc34)CC2)c1OC,2,12,735*,i,i,1,0
Cc1ccc(C(C)C)cc1OCCn1cncn1,-4,-3,22,i,i,0,·
COc1ccc(CN2C(=O)c3c(c(C)n(C)c3C)C2C(=O)NC2CCC(C)CC2)cc1 (centres undefined),9,28,697*,i,i,0,-1
COc1ccc(Oc2nc3c(c(=O)n(C)c(=O)n3C)n2Cc2ccccc2)cc1,17,8,-3,i,i,-1,·
Cc1noc(C)c1C(=O)Nc1nc(-c2cccs2)cs1,39,·,51,·,·,-8,·
Cc1ccccc1-n1ncc2c([N+](=O)[O-])cc([N+](=O)[O-])cc21,17,8,421*,i,i,0,-1
O=C(COc1ccccc1)NCCS(=O)(=O)N1CCN(c2ccccc2)CC1,5,·,380*,i,i,1,0
CC(Cc1ccc(O)c(O)c1)C(C)Cc1ccc(O)c(O)c1 (centres undefined),21,·,553*,i,i,1,0
CN1C(=O)c2cccc3c(Cl)ccc(c23)C1=O,-50,-2,610*,i,i,0,1
COc1ccc(-c2nnc(SCC(C)C)o2)cc1,30,·,584*,i,i,-4,1
Cc1ccc(NCc2ccc(C)s2)cc1,26,-15,-8,i,i,0,·
CCOc1ccc(Nc2ccnc3cc(Cl)ccc23)cc1,35,·,·,i,i,1,·
SMILES,NALP3 yeast inh,NALP1 inh,SUMO Mot1 rescue,CHT inh,CHT PAM,A1 inh,Yeast Mot1 SUMO
CCC1C(c2ccccc2)N(C)C(c2ccccc2)CC1(O)c1ccccc1 (centres undefined),-24,1,178,i,i,0,·
CCOC(=O)C1C(c2ccc(C)o2)NC(=O)NC1(O)C(F)(F)F (centres undefined),1,-1,459*,i,i,0,1
c1ccc(CC2CCN(C3=Nc4cccc5cccc3c45)CC2)cc1,3,·,21,i,i,0,·
COc1ccc(N2CCN(C(=O)C3CCCN(S(=O)(=O)c4ccc5c(c4)oc(=O)n5C)C3)CC2)cc1 (centres undefined),1,7,450*,i,i,1,0[21 µM]
COc1ccccc1N1CCN(C(=O)C2CCN(S(=O)(=O)c3ccc(C)cc3)CC2)CC1,9,-9,989*,i,i,1,0
Cc1ccc(C(NC(=O)c2ccccc2)C(Cl)Cl)cc1 (centres undefined),15,20,20,i,i,0,·
C=CCN(C(=O)CSc1nc2c(sc3ccccc32)c(=O)n1CCN(CC)CC)c1ccccc1,19,20,-14,i,i,0,·
CN(C)c1ccc(/C=C/c2cccc[n+]2[O-])cc1,20,-1,584*,i,i,0,0
CCOC(=O)c1ccc(NC(=O)NCc2ccncc2)cc1,-1,27,507*,i,i,-1,-1
COc1ccc(-c2csc(NC(=O)C3CSC4(C)CCC(=O)N34)n2)cc1 (centres undefined),4,·,391*,·,·,0,1
CCCCN(C)C(=O)c1cc2c(Cl)nc3ccccc3c2s1,9,25,433*,i,i,1,0
Cc1ccc(-n2c(-c3ccco3)nc3c(cnn3-c3ccc(C)cc3)c2=O)cc1,7,-11,734*,i,i,1,0
COc1ccc(CC(=O)NCCN2CCOCC2)cc1,12,8,395*,i,i,4,0
COCCCNC(=O)c1cc(Sc2nnc(C)s2)nc2ccccc12,3,13,12,i,i,0,·
Cc1ccc(C)c(NC(=O)CN(C)C(=O)c2cc3ccccc3oc2=O)c1,17,·,110,·,·,-2,·
COCC(=O)NNC(=O)c1ccccc1OC,0,8,438*,i,i,0,0
